Compounds without any hit were thinned out: in the full panel of roughly 79,000, 15% have a hit. A number with no mark means an inactive call. Calls of active or inactive are those of the source. Rule as the data show it: active = growth inhibition above about 70%; inactive = the rest.
Assay: NCI Yeast Anticancer Drug Screen. Data for the mlh1 rad18 strain (AID 175)
Details: S. cerevisiae mlh1 rad18 strain growth inhibition; at 50.0 µM; stronger effect = higher value
Outline: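 Vehicle-treated cultures served as the reference for growth inhibition in a yeast strain carrying DNA damage repair alterations exposed to each compound.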

SMILES	growth inhibition
O=C(O)C1C(C2c3ccc(O)cc3Oc3cc(O)ccc32)C2(Cl)C(Cl)=C(Cl)C1(Cl)C2(Cl)Cl (stereo not given)	95.3% (active)
C1=CC2=CC=CC3c4nc5ccc6ccccc6c5nc4C(=C1)C23 (stereo not given)	8.75%
O=C1c2c(c3c4ccccc4[nH]c3c3[nH]c4ccccc4c23)C(=O)N1Cc1ccccc1	10.2%
CC(C)(CC1(C)NC(=O)NC1=O)OCc1ccccc1 (stereo not given)	1.95%
NC(=O)N/N=C/c1cccc([N+](=O)[O-])c1	0%
O=C(CN=C(CN(c1ccccc1)c1ccccc1)Oc1c(Cl)cc(Cl)cc1Cl)N1c2ccccc2Sc2ccccc21	7.8%
N#C/C(=C\N1CC(=O)NC1=S)c1nc2ccccc2s1	19.2%
CC1=C(c2cc(C(=O)Nc3cc(C)ccc3C)nc(N)n2)Sc2ccccc2N1	-10.8%
CC(=O)OC/C=C(C)/C=C/C=C(C)/C=C/C1=C(C)CCCC1(C)C	-55%
CCN(C(=S)Nc1cccc2ccccc12)c1ccccc1	-7.9%
Cc1ccc(C)c2c1CCc1cc3ccccc3nc1-2	13.8%
CN=Cc1c(O)ccc2ccccc12.[Cu+2]	52.9%
Cc1[nH]c(C)c2ccc(=O)ccc12	-7.65%
O=C1C2C(Cl)C(Cl)C(Cl)C(Cl)C2C(=O)N1NC1CCC([N+](=O)[O-])CC1[N+](=O)[O-] (stereo not given)	10.1%
CC(=O)NC1C(OC(C)C(=O)NC(C(=O)NC(CCC(=O)NCCCNC2c3ccccc3Nc3cccc([N+](=O)[O-])c32)C(N)=O)C(C)C)C(O)C(CO)OC1(C)OCc1ccccc1 (stereo not given)	3.25%
CCSc1n[nH]c(=O)nc1SC	-0.35%
CC(C)CCOC(=O)C1C(=O)CC(c2ccccc2)C1c1ccccc1 (stereo not given)	6.25%
CCCOC(=O)COc1ccccc1	2.4%
Cn1c(-c2ccc(/C=N/N=C(N)N)cc2)c[n+]2ccccc12	32.5%
CC1(C)CCCCC1/C=C/C(CC(O)(C(F)(F)F)C(F)(F)F)=N\Nc1ccc([N+](=O)[O-])cc1[N+](=O)[O-] (stereo not given)	26.6%

SMILES	growth inhibition
CCOC(=O)Nc1ccc(Cl)cc1Cl	1.15%
COC(=O)COc1ccccc1[N+](=O)[O-]	4.45%
CCCCOB(OCCCC)Oc1c(C(C)(C)C)cccc1C(C)(C)C	3.75%
N#CCCN(CCC#N)c1nc(-c2ccccc2)nc(N(CCC#N)CCC#N)n1	15.1%
COC1OC(=O)c2cccc3cccc1c23 (stereo not given)	-18.7%
CC(O)C(=O)OCCOCCOC(=O)C(C)O (stereo not given)	7.4%
Cc1ccc(S(=O)(=O)OC(c2ccccc2)C(F)(F)F)cc1 (stereo not given)	2.85%
COc1cccc(C[n+]2cc([O-])on2)c1	18.4%
COc1ccc(-c2cc(-c3ccccc3)c(-c3ccccc3)nn2)cc1CN1CCOCC1	-7.85%
CC(C)C[C@H](NC(=O)[C@H](CCc1ccccc1)NC(=O)c1ccc2ccccc2n1)B(O)O	82.5% (active)
Cc1ccc(C)c(OC(=O)NC2CCCCC2)c1	-19.9%
CC(O)C(O)C(O)C(=O)C=O (stereo not given)	10.4%
O=c1[nH]c(Nc2ccccc2)nc2c1ncn2CC(O)CSCCO (stereo not given)	-27.4%
Cc1cc2ccccc2c[n+]1CC(=O)CC([O-])(C(F)(F)F)C(F)(F)F	-14.9%
O=[N+]([O-])c1ccc(CCCc2ccc([N+](=O)[O-])cc2)cc1	15.1%
CCOc1ccc(/C=C(\NC(=O)c2ccccc2)C(=O)Nc2ccccc2)cc1OC	2.1%
O=C(NC1COB(c2cccc([N+](=O)[O-])c2)OC1c1ccc([N+](=O)[O-])cc1)C(Cl)Cl (stereo not given)	63.5%
c1ccc2c(c1)CCc1cc3cc4c(nc3nc1-2)-c1ccccc1CC4	-15.2%
CCOC(=O)c1ccc2c3c(ccc([N+](=O)[O-])c13)CC2	-8.35%
Brc1ccccc1-c1nnc(-c2cccc3ccccc23)o1	-23.2%

— PubChem BioAssay (NCI)
